Results from article PMC4552634, “A New Set of Chemical Starting Points with Plasmodium falciparum Transmission-Blocking Potential for Antimalarial Drug Discovery” (PLoS ONE, 2015).
Screen size: about 13,000 compounds; about 3,200 (25%) showed an effect of 50% or more. The list shows a part of the results.

What follows are compounds tested on P. falciparum stage V gametocytes. Conditions: 48 h, 5 µM; inhibitor.
Parameters: BacTiter-Glo ATP luminescence viability of purified stage V gametocytes in 384-well plates, per cent inhibition versus DMSO

Structure (SMILES) | % Inhibition
Cc1cccc2[nH]c(-c3cccc(-c4ccc(CNCc5ccccc5)cc4)c3)nc12 [TCMDC-132710] | 64.93%
CC(C#N)Cc1ccc(-c2cnc(N)c3cc(-c4ccnc(N)n4)ccc23)cc1 (stereo not drawn) [TCMDC-134547] | 15.83%
COc1cccc(C(=O)NCCc2cccc(Cl)c2)c1Oc1ccccc1 [TCMDC-141237] | -16.09%
O=C(NCCCNc1nc2ccccc2[nH]1)c1cccc(OC(F)(F)F)c1 [TCMDC-140754] | -24.04%
CC(C)N1CCN(C(=O)c2ccc(CNCCCN3CCN(c4cccc(Cl)c4Cl)CC3)s2)CC1 [TCMDC-136520] | 62.19%
COc1ccc(-c2ccc(CNC(=O)c3cccc(C#N)c3)c(F)c2)cc1CN1CCCN(C)CC1 [TCMDC-133367] | 3.232%
COc1ccc2nccc([C@@H](O)CN3CCC(NCc4cc5cccnc5[nH]4)CC3)c2n1 [TCMDC-140769] | 87.86%
O=C(NC1CCC(CN2CCC(c3c[nH]c4ccccc34)CC2)CC1)NC12CC3CC(CC(C3)C1)C2 (stereo not drawn) [TCMDC-140204] | 96.25%
Cc1nnc2c(NC(=O)NC3CCCC3)cc3ccc(-c4cccc(CN(C)C)c4)cc3n12 [TCMDC-136731] | 62.95%
COc1ccc2cc(C(C)NC3CCN(c4cccc(NC(=O)c5ccncc5)c4)CC3)ccc2c1 (stereo not drawn) [TCMDC-124668] | -18.92%
Cc1cc(NC(=O)Nc2ccc3nccc(N4CCN(C)CC4)c3c2)ccc1Br [TCMDC-139361] | 36.21%
CCOC(=O)c1ccc(NC(=O)Nc2ccc(-c3cccc(-c4nc5c(C)cccc5[nH]4)c3)cc2)cc1 [TCMDC-133262] | -3.129%
Cc1cccc2[nH]c(-c3ccc(-c4ccc(NC(=O)CN5CCN(C)CC5)cc4)cc3)nc12 [TCMDC-136975] | 64.7%
COc1ccc2nc3cc(Cl)ccc3c(NCc3ccccc3)c2c1.Cl [TCMDC-137663] | -68.8%
COc1cc2c(cc1S(=O)(=O)c1ccc(NC(=O)c3ccc4ccccc4c3)cc1)CCN(C)CC2 [TCMDC-133792] | 8.081%
CC(=O)Nc1ccc(C(=O)Nc2ccc(-c3cccc(-c4nc5c(C)cccc5[nH]4)c3)cc2)cn1 [TCMDC-136831] | 74.93%
COc1ccc(CCN(C)CCOc2ccc(NC(=O)c3cccc4c(=O)c5cc(SC)ccc5[nH]c34)cc2)cc1OC [TCMDC-131958] | 53.19%
CCN(CC)CCN(Cc1ccc(-c2ccc(C(F)(F)F)cc2)cc1)C(=O)Cn1c(CCc2c(F)ccc(F)c2F)nc(=O)c2ccccc21 [TCMDC-140953] | 67.68%
OC(c1ccc(Cl)cc1)(c1ccc(Cl)cc1)C(c1ccc(Cl)cc1)n1ccnc1 (stereo not drawn) [TCMDC-125069] | 44.24%
O=C(NCCNc1ccnc(Nc2ccc(F)cc2)n1)Nc1ccccc1F [TCMDC-133640] | -0.7257%
CCc1ccccc1OCCCON1C(N)=NC(N)=NC1(C)C [TCMDC-131305] | 3.059%
O=c1cc(NCCCNCc2[nH]c3cc(Cl)ccc3c2Cl)[nH]c2ccccc12 [TCMDC-139966] | -23.52%
O=C(NOCc1ccccc1)c1cc(Cl)ccc1O [TCMDC-131603] | 3.846%
CCCCc1ccc2[nH]c(NC(=O)OC)nc2c1 [TCMDC-131798] | -12.96%
O=C(N[C@@H](Cc1ccccc1)C(=O)NCc1cccc2ccccc12)c1ccc(O)c(-c2ccc(Cl)c(Cl)c2)c1 [TCMDC-140877] | 23.34%

Structure (SMILES) | % Inhibition
OCCOCCNCc1cccc(C#Cc2cc3ncnc(Nc4ccc(OCc5cccc(F)c5)c(Cl)c4)c3s2)n1 [TCMDC-138843] | -31.63%
CCN1CCC(N(Cc2ccc(-c3ccc(C(F)(F)F)cc3)cc2)C(=O)Cn2c(CCc3cccc(F)c3F)cc(=O)c3ccccc32)CC1 [TCMDC-141119] | 110.1%
COc1c(I)cc(Cc2cnc(N)nc2N)cc1I [TCMDC-138050] | -8.492%
CCOC(=O)C(CO)NC(=O)c1ccc([N+](=O)[O-])o1 (stereo not drawn) [TCMDC-131608] | 22.85%
CCCc1cc(=O)[nH]c(-n2nc(C)cc2NC(=O)CC(c2ccccc2)c2ccccc2)n1 [TCMDC-124940] | 43.65%
CC[C@H]1CN2CC[C@@H]1C[C@H]2[C@H](O)c1cc(-c2cccnc2)nc2ccc(OC)cc12 [TCMDC-141335] | -21.27%
CS(=O)(=O)Cc1ccc(Nc2nccc(-c3c(-c4cccc(NC(=O)C5CCCCC5)c4)nn4ncccc34)n2)cc1 [TCMDC-135812] | -14.86%
O=C(NCCC1CCN(CCc2c[nH]c3ccccc23)CC1)Nc1ccc(Cl)c(Cl)c1 [TCMDC-139151] | 31.54%
COc1ccc(CNC2CCN(C)CC2)cc1-c1ccc(S(=O)(=O)NC2CCC2)c(C)c1 [TCMDC-132270] | 86.28%
Cc1cccc(CNc2nccc3[nH]c4ccccc4c23)c1 [TCMDC-136334] | -2.626%
NCC1CCCN1Cc1ccc(-c2ccc(-c3nc4ccccc4[nH]3)s2)cc1 (stereo not drawn) [TCMDC-132988] | 37.26%
COC(=O)c1cc(C(O)CNC(C)CCCc2ccccc2)ccc1O (stereo not drawn) [TCMDC-131241] | -5.82%
O=C(CC1CCCC1)N(CC1CCN(Cc2ccc(C(F)(F)F)cc2)CC1)c1ccc(N2CCOCC2)c(F)c1 [TCMDC-135855] | 9.841%
Clc1cc(Nc2ccnc3ccc(Br)cc23)ccc1Oc1ccc2ccccc2c1Cl [TCMDC-124239] | 37.87%
CN(C)CC(=O)NCC(NCCCNc1cc(=O)c2ccccc2[nH]1)c1cc(Br)cc(Br)c1 (stereo not drawn) [TCMDC-140314] | -36.64%
Nc1nc(N)c2cc(C#Cc3ccc(-c4ccccc4)cc3)ccc2n1 [TCMDC-139006] | -7.862%
COc1ccc(-c2cc(Nc3nc(-c4cccc(Cl)c4)nc4ccccc34)ccn2)cc1 [TCMDC-138867] | -54.58%
COc1cc2c(cc1OCCN1CCC(N3CCCC3)CC1)N(C(=O)/C=C/c1ccccc1Cl)CC2 [TCMDC-140968] | 80.73%
COc1cc(NCC(C)CNCc2cn(Cc3ccccc3)c3ccccc23)nc2ccccc12 (stereo not drawn) [TCMDC-140496] | 91.67%
O=C1CCCN1CCCNCc1cccc(-c2cccc(-c3nc4ccc(F)cc4[nH]3)c2)c1 [TCMDC-132765] | -41.49%
NC(N)=Nc1ccc(CCc2ccc(N=C(N)N)cc2)cc1 [TCMDC-137701] | -9.941%
COc1ccccc1CCNc1nccc(N[C@@H](Cc2ccccc2)C(=O)NCc2cccs2)n1 [TCMDC-134745] | 80.93%
CN1CC=C(c2c[nH]c3ccc(C(=O)c4nccs4)cc23)CC1 [TCMDC-137277] | 17.28%
CCCNCc1ccc(-c2ccc(CN(C(=O)c3nn(-c4ccccc4)nc3C)C(C)CN(C)C)cc2)nc1 (stereo not drawn) [TCMDC-141551] | 64.23%
O=C(Nc1ccc(Br)c(C(F)(F)F)c1)c1cccc([N+](=O)[O-])c1 [TCMDC-123520] | -21.49%

Structure (SMILES) | % Inhibition
NC(=O)C1CCN(Cc2cccc(-c3cccc(-c4nc5ccc(F)cc5[nH]4)c3)c2)CC1 [TCMDC-132686] | -35.6%
CN(c1ccc(NC(=O)c2cccc(F)c2)cc1)C1CCCN(Cc2cccc(O)c2)C1 (stereo not drawn) [TCMDC-134957] | -38.33%
CCCNC(=O)c1cncc(-c2ccc(CNC3Cc4ccccc4C3)cc2)c1 [TCMDC-134242] | -9.717%
C=CCn1c(SCC(=O)Nc2cc(C)ccc2OC)nc2sc(C)cc2c1=O [TCMDC-123737] | -0.9433%
O=C(Nc1ccc([N+](=O)[O-])cc1)Nc1cc(OCC(F)(F)F)cc(OCC(F)(F)F)c1 [TCMDC-124533] | 87.27%
CC(C)CNCc1cccc(-c2ccc(CN(C(=O)NCCc3ccccc3)C3CCN(Cc4ccccc4)CC3)cc2)c1 [TCMDC-140622] | 85.53%
Cc1cccc(CC2CC(=O)N(c3ccc([N+](=O)[O-])cc3)C2=O)c1 (stereo not drawn) [TCMDC-125732] | -3.627%
Cc1cccc(OCC(=O)Nc2cccc(NC(=O)COc3cccc(C)c3)n2)c1 [TCMDC-123837] | 22.25%
COc1cc(Cl)c(C)cc1N(Cc1ccccc1-c1ccccc1)S(=O)(=O)c1ccc(C(F)(F)F)cc1 [TCMDC-141750] | -7.334%
O=C(Nc1ccc(-c2nc3ccccc3[nH]2)cc1)c1cncc(Br)c1 [TCMDC-123692] | 2.548%
CC(CN(C)C)C(=O)Nc1ccc(-c2ccc(-c3nc4ccc(C(F)(F)F)cc4[nH]3)cc2)cc1 (stereo not drawn) [TCMDC-137113] | -54.47%
COc1ccc2c(NN=Cc3ccccn3)ccnc2c1 [TCMDC-142028] | -6.659%
CN1CCC(N(C)c2nccc(N3CCN(Cc4cncn4Cc4ccccc4)CC3)n2)CC1 [TCMDC-125095] | -8.441%
COc1cccc(Cc2c(C)nc3nc(N)nc(N)c3c2C)c1 [TCMDC-137650] | 36.32%
N=C(N)c1ccc2nc(SCc3ccccc3)[nH]c2c1 [TCMDC-131872] | 24.07%
O=C(NCCN1CCC(c2ncc(-c3ccccc3)o2)CC1)c1ccc(NC(=O)c2ccc(Cl)cc2)cc1 [TCMDC-138483] | -8.107%
COc1ccc(CNC2CCN(C)CC2)cc1-c1ccc(S(=O)(=O)NCc2cccnc2)s1 [TCMDC-132261] | 20.62%
CCN(CC)CCN(Cc1ccc(-c2ccc(C(F)(F)F)cc2)cc1)C(=O)Cn1c(SCc2ccc(F)cc2)nc(=O)c2sccc21 [TCMDC-140572] | 78.9%
O=S(=O)(c1cc(Cl)sc1Cl)N(CCC(O)(C(F)(F)F)C(F)(F)F)Cc1cccc(O)c1 [TCMDC-133476] | 47.79%
COC(=O)c1ccc(NC(=O)c2ccc(CCN3CCC(c4nc(COCC(F)(F)F)c(-c5ccc(F)cc5)o4)CC3)cc2)cc1 [TCMDC-138133] | -17.07%
CC(C)(C)OC(=O)C1CCCN(Cc2ccc(-c3cccc(-c4nc5ccccc5[nH]4)c3)cc2)C1.O=C(O)C(F)(F)F (stereo not drawn) [TCMDC-132560] | 11.65%
FC(F)(F)c1ccc(/C=C/c2cncnc2Nc2ccc3nc(Cc4ccccc4)[nH]c3c2)cc1 [TCMDC-138660] | -4.612%
CCc1cn(CCS(C)(=O)=O)c2ccc(C(=O)N[C@@H](Cc3ccccc3)[C@H](O)CNC(C)(C)CCCC(C)C)cc12 [TCMDC-135268] | 68.72%
Cc1cccc2nc(-c3ccc(-c4cccc(CN5CCN(CCN6CCOCC6)CC5)c4)s3)[nH]c12.O=C(O)C(F)(F)F [TCMDC-133925] | 7.217%
Cc1cccc(OCC2CCN(c3ncc(C(=O)NC4CC4)cc3Cl)CC2)c1 [TCMDC-134058] | 0.6256%
